Bioassay records: PubChem BioAssay, National Center for Advancing Translational Sciences (NCATS)
Hits are enriched below; roughly 17% of the tested compounds scored in any of these assays.
TDP1 inh – inhibitors of human tyrosyl-DNA phosphodiesterase TDP1 | Potency, µM (series often up to 130 µM), for the others: top-dose activity change, negative = inhibition, usual class: inhibitors | Q9NUW8 | AID 485290 | recombinant TDP1, AlphaScreen DNA substrate cleavage | actives 0.28% (n = 350,000); note: % is set by controls: 0 for no effect and ±100 for the full control effect; nearly all actives have a fitted effect of over 40% in size
Target sequence (Q9NUW8 whole entry, looked up): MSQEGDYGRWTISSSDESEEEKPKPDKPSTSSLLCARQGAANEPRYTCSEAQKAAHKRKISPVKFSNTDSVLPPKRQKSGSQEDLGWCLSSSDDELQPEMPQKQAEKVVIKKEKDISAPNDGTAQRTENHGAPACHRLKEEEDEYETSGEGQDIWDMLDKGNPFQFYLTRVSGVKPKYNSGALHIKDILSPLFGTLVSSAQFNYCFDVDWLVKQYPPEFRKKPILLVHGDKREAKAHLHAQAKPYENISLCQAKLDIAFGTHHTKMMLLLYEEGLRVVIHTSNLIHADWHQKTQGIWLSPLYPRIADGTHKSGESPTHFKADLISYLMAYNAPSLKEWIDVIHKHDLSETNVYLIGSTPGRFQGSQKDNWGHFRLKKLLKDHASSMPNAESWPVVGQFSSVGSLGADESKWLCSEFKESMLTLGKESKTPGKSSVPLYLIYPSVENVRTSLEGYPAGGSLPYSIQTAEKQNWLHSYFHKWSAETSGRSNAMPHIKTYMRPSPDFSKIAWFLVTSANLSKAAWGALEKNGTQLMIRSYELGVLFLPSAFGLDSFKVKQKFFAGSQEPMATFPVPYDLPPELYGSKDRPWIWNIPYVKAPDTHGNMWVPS
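Enzyme-compound mixtures sat 15 min at room temperature, followed by a 5 min reaction with 15 nM final substrate and 10 min with AlphaScreen beads. Recombinant human Tdp1 was used at 1 nM final.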
ClpP mod – qHTS Assay for Activators of ClpP; ATP-dependent Clp protease proteolytic subunit (Bacillus subtilis (strain 168)), P80244; purified B. subtilis ClpP, FRET peptide cleavage, 20 min; Potency, µM (series often up to 57.5 µM), without a hit: at the highest dose activity change, negative = active; actives 1.9% (n = 340,000); AID 651965, 2013; active = well fitted falling curve with a large enough effect; inconclusive = small, poorly fitted or top-dose-only effect; inactive = no such curve, though single readings can be large or run the other way; note: the source files actives as falling curves though it sought activators and does not explain the sign; nearly all actives have a fitted effect of over 65% in size
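Buffer: 100 mM Tris/HCl pH8, 100 mM KCl, 0.05% low protease BSA, 2.5% glycerol, 0.01% Tween-20. ClpP 10 microg/mL final; 20 min RT; delta FRET normalized to ADEP and DMSO controls.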
TDP1 cell noCPT – qHTS for Inhibitors of human tyrosyl-DNA phosphodiesterase 1 (TDP1): qHTS in cells in absence of CPT. DT40 Tdp1-/- hTDP1 cells, no CPT, ATP luminescence, 48 h. Potency, µM (series often up to 46.2 µM), for the others: top-dose activity change, negative = growth inhibition, most hits filed as inhibitors. actives 15% (n = 420,000). AID 686978, 2013; note: % is set by controls: 0 for no effect and ±100 for the full control effect; nearly all actives have a fitted effect of over 55% in size
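Stably hTDP1-transfected Tdp1-null chicken DT40 cells were treated with library compounds minus camptothecin and grown for at least 48 hr at 37 °C, after which cellular ATP was quantified by luminescence.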
TDP1 cell CPT – growth inhibition of DT40 Tdp1-/-;hTDP1 cells with camptothecin (screen for TDP1 inhibitors). actives 12% (n = 420,000). AID 686979. Potency, µM (highest dose often 46.2 µM), without a hit: at the highest dose activity change, negative = growth inhibition, usual class: inhibitors. chicken DT40 Tdp1-/-;hTDP1 cells + 20 nM CPT, ATP luminescence, 48 h; note: % is set by controls: 0 for no effect and ±100 for the full control effect; nearly all actives have a fitted effect of over 55% in size
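Cell growth measured by CellTiter-Glo luminescence after a minimum 48 h, 37 C compound exposure with 20 nM CPT in Tdp1-knockout DT40 cells stably expressing hTDP1, seeded 400/well; qHTS titration format.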
Starred values were filed as active, the others as inactive; ! = not active in a repeat. Unless noted, calls come from the whole dose curve; as a rule, active = well fitted curve in the direction sought with a large enough effect; inconclusive = small, poorly fitted or top-dose-only effect, or another doubt; inactive = no such curve, though single readings can be large; an effect the other way counts as inactive or inconclusive. Potency is the fitted concentration of half-maximal effect.

What do the screens show for `Cc1ccccc1NC(=O)C(=O)NCC1(c2ccccc2)CCCC1`?
TDP1 inh: -2.3%; ClpP mod: -1.4%; TDP1 cell noCPT: 16.4µM*; TDP1 cell CPT: inconclusive

What do the screens show for `COc1ccc(C2Nc3ccccc3C(=O)N2Cc2ccco2)cc1OC` (centres undefined)?
TDP1 inh: 5.9%; ClpP mod: 4.7%; TDP1 cell noCPT: 22.4µM*; TDP1 cell CPT: 8.91µM*

What do the screens show for `CC(=O)c1ccc(-c2cnc3c(NC=O)cc(-c4ccc(C(=O)NC5CC5)cc4)cn23)cc1`?
ClpP mod: inconclusive; TDP1 cell noCPT: 5.17µM*; TDP1 cell CPT: 5.8µM*

Results for Oc1ccc(-c2nc3ncccn3c2Nc2ccc3c(c2)OCO3)cc1 ?
TDP1 inh: 4.9%; ClpP mod: 1.1%; TDP1 cell noCPT: -29.0%; TDP1 cell CPT: inconclusive

How did CCOC(=O)C[C@@H]1OC[C@H](Cc2ccccc2)N1S(=O)(=O)c1ccc(C)cc1 do in these assays?
ClpP mod: 1.2%; TDP1 cell noCPT: inconclusive; TDP1 cell CPT: inconclusive

Results for COc1ccccc1Nc1ncc2c(n1)CCN(Cc1ccc(C)s1)C2 ?
TDP1 inh: 3.8%; ClpP mod: -1.4%; TDP1 cell noCPT: -10.3%; TDP1 cell CPT: -5.6%

How did CCOC(CCNC(=O)c1cc(-c2cccs2)nc2ccccc12)OCC do in these assays?
ClpP mod: 3.7%; TDP1 cell noCPT: inconclusive; TDP1 cell CPT: 20.6µM*

Results for O=C(O)c1ccc(-c2noc(-c3ccccc3F)n2)cc1 ?
TDP1 inh: 6.8%

How did COC(=O)C1=C/CCCN(C(c2ccccc2)c2ccccc2)/C=C\1C(=O)OC do in these assays?
ClpP mod: -1.9%; TDP1 cell noCPT: -84.7%; TDP1 cell CPT: inconclusive

What do the screens show for `O=c1c2sc3ccccc3c2n(Cc2cccc(C(F)(F)F)c2)c(=O)n1Cc1ccccc1`?
TDP1 inh: -0.9%; ClpP mod: inconclusive; TDP1 cell noCPT: inconclusive; TDP1 cell CPT: inconclusive

Results for O=S(=O)(NCCc1ccccc1)c1cccc(S(=O)(=O)N2CCOCC2)c1 ?
TDP1 inh: 2.1%; ClpP mod: -1.7%; TDP1 cell noCPT: inconclusive; TDP1 cell CPT: -27.6%

How did Cc1ccc(CNC(=O)c2ccc(Cn3c(=O)c4ccccc4n(CC(=O)Nc4ccc(C)cc4C)c3=O)cc2)cc1 do in these assays?
TDP1 inh: 0.0%; ClpP mod: -5.7%; TDP1 cell noCPT: inconclusive; TDP1 cell CPT: 16.4µM*

Results for Cc1ccc(CNC(=O)CSc2ccsc2[N+](=O)[O-])cc1 ?
TDP1 inh: 0.0%; TDP1 cell noCPT: 10.3µM*; TDP1 cell CPT: inconclusive

What do the screens show for `CC(O)c1cccc2cc(C(O)CNC(C)(C)C)oc12` (centres undefined)?
TDP1 inh: 8.9%

Results for COc1ccc(Cl)cc1NC(=O)CN(C)C(=O)c1cc(=O)c2ccccc2o1 ?
TDP1 inh: 1.7%; ClpP mod: -2.9%; TDP1 cell noCPT: inconclusive; TDP1 cell CPT: -40.3%

What do the screens show for `Cc1cc(S(=O)(=O)N2CCCOC2CNC(=O)C(=O)NCc2cccs2)ccc1F` (centres undefined)?
TDP1 inh: 2.1%; ClpP mod: -7.1%; TDP1 cell noCPT: inconclusive; TDP1 cell CPT: inconclusive

What do the screens show for `Cc1nn(-c2ccccc2)c2sc(C(=O)N3CCc4ccccc4C3)cc12`?
TDP1 inh: 2.0%; ClpP mod: -15.0%; TDP1 cell noCPT: 23.1µM*; TDP1 cell CPT: inconclusive

What do the screens show for `CCN1C(=NCCc2ccc(Br)cc2)N[C@@H](c2ccccc2)[C@H](C(=O)OC)[C@H]1C`?
TDP1 inh: 0.9%; ClpP mod: 1.5%; TDP1 cell noCPT: 18.4µM*; TDP1 cell CPT: 23.1µM*

What do the screens show for `NC(=O)c1nc(-c2ccc(F)c(F)c2)nc2c1[nH]c(=O)n2-c1cccc(Cl)c1`?
TDP1 inh: -2.5%; ClpP mod: -10.7%; TDP1 cell noCPT: -17.1%; TDP1 cell CPT: inconclusive

What do the screens show for `CCCN(CCC)CCNC(=O)CS(=O)Cc1nc(-c2ccc(OC)c(OC)c2)oc1C` (centres undefined)?
TDP1 inh: 4.6%; ClpP mod: 31.6µM*; TDP1 cell noCPT: inconclusive; TDP1 cell CPT: -15.0%

Results for COc1ccc(NC(=O)N2CCN(C(=O)Nc3ccc(OC)cc3)CC2)cc1 ?
TDP1 inh: 5.7%; ClpP mod: -1.3%; TDP1 cell noCPT: inconclusive; TDP1 cell CPT: inconclusive

What do the screens show for `O=C(NC1CCCC1)C1c2ccccc2OCC(=O)N1CCc1ccccc1` (centres undefined)?
ClpP mod: -4.2%; TDP1 cell noCPT: inconclusive; TDP1 cell CPT: -24.1%

What do the screens show for `Cc1c(C(=O)Nc2ccc(Oc3ccccc3)cc2)sc2nc3n(c(=O)c12)CCC3`?
TDP1 inh: 5.1%; ClpP mod: -11.4%; TDP1 cell noCPT: 18.4µM*; TDP1 cell CPT: inconclusive

Results for CC(C)(C)c1cnnn1-c1ccc(/C=N/Nc2ccc([N+](=O)[O-])cc2)cc1 ?
TDP1 inh: 1.1%; ClpP mod: -2.4%; TDP1 cell noCPT: 13µM*; TDP1 cell CPT: 18.4µM*

What do the screens show for `COc1cc(-c2[nH]ncc2CN(C)Cc2nonc2C)cc(OC)c1OC`?
ClpP mod: 0.3%; TDP1 cell noCPT: 16.4µM*; TDP1 cell CPT: inconclusive

How did COCCNC(=O)CCCn1c(SCC(=O)Nc2cccc(C)c2)nc2c(sc3ccccc32)c1=O do in these assays?
TDP1 inh: 1.2%; ClpP mod: -28.1%; TDP1 cell noCPT: inconclusive; TDP1 cell CPT: inconclusive

How did CC(C)N(C(=O)CSc1ncnc2sc(-c3ccccc3)cc12)C(C)C do in these assays?
TDP1 inh: -1.0%; ClpP mod: inconclusive; TDP1 cell noCPT: 14.6µM*; TDP1 cell CPT: inconclusive

Results for NC(=S)N=Nc1c(O)n(CCCl)c2ccc(Br)cc12 ?
TDP1 inh: 2.6%; TDP1 cell noCPT: 23.1µM*; TDP1 cell CPT: 16.4µM*

What do the screens show for `CCc1ccc(Nc2nnc(-n3nc(C)cc3C)c3ccccc23)cc1`?
TDP1 inh: -2.5%; ClpP mod: 0.8%; TDP1 cell noCPT: inconclusive; TDP1 cell CPT: inconclusive

Results for COc1cccc(CNC(=O)C2CCCN(c3nc4ccccc4n4cccc34)C2)c1 (centres undefined) ?
TDP1 inh: 1.3%; ClpP mod: -11.3%; TDP1 cell noCPT: 14.6µM*; TDP1 cell CPT: inconclusive
